PubChem BioAssay (NCI)
Compounds without any hit were thinned out: in the full panel of roughly 83,000, 20% have a hit.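 Cell lines were cultured in 96-well plates, exposed to a single compound concentration, and assessed for percent growth 48 hours later.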 Active and inactive are the calls of the source. Rule for the calls: active = growth percent below 10; inactive = the rest.

Key:
Assay in all cases: NCI-60 one-dose screen, 48 h (100 = growth as untreated, 0 = no growth, -100 = all killed)
Conditions in all cases: 10 µM unless noted
RPMI-8226 leukemia = test system: RPMI-8226 leukemia
OVCAR-8 ovarian = test system: OVCAR-8 ovarian
OVCAR-5 ovarian = test system: OVCAR-5 ovarian
OVCAR-4 ovarian = test system: OVCAR-4 ovarian
SK-OV-3 ovarian = test system: SK-OV-3 ovarian
IGROV1 ovarian = test system: IGROV1 ovarian
OVCAR-3 ovarian = test system: OVCAR-3 ovarian
HS 578T breast = test system: HS 578T breast
NCI/ADR-RES ovarian = test system: NCI/ADR-RES ovarian
T-47D breast = test system: T-47D breast
BT-549 breast = test system: BT-549 breast
MDA-MB-435 melanoma = test system: MDA-MB-435 melanoma
SW-620 colon = test system: SW-620 colon
MCF7 breast = test system: MCF7 breast
HCT-116 colon = test system: HCT-116 colon
HCC-2998 colon = test system: HCC-2998 colon
KM12 colon = test system: KM12 colon

Measured: growth

Cc1c(Cl)cccc1NC(=O)c1sc2nc3c(cc2c1N)COCC3
inactive: RPMI-8226 leukemia 30.3% | OVCAR-8 ovarian 33.6% | OVCAR-5 ovarian 55.3% | OVCAR-4 ovarian 60.9% | SK-OV-3 ovarian 26.5% | IGROV1 ovarian 45.8% | OVCAR-3 ovarian 17.8% | HS 578T breast 40.1% | T-47D breast 32.4% | BT-549 breast 49.6% | SW-620 colon 22.8% | MCF7 breast 16.4% | HCT-116 colon 19.7% | HCC-2998 colon 65.1% | KM12 colon 31.8%
active: NCI/ADR-RES ovarian 6.51% | MDA-MB-435 melanoma -20%

C[C@H](Oc1cc(-c2cnn(C3CCNCC3)c2)cnc1N)c1c(Cl)ccc(F)c1Cl
inactive: RPMI-8226 leukemia 23.3% | OVCAR-8 ovarian 77.7% | OVCAR-5 ovarian 94.3% | OVCAR-4 ovarian 66.7% | SK-OV-3 ovarian 87.2% | IGROV1 ovarian 71.9% | OVCAR-3 ovarian 72.3% | HS 578T breast 56.5% | NCI/ADR-RES ovarian 85.1% | T-47D breast 55.7% | BT-549 breast 75.7% | MDA-MB-435 melanoma 66.1% | SW-620 colon 79.5% | MCF7 breast 37.6% | HCT-116 colon 31.9% | HCC-2998 colon 66% | KM12 colon 50.6%

O=C(Nc1cc(Br)ccn1)c1cc2cc(Nc3nc(-c4ccccc4)nc4ccccc34)ccc2oc1=O
inactive: RPMI-8226 leukemia 108% | OVCAR-8 ovarian 103% | OVCAR-5 ovarian 115% | OVCAR-4 ovarian 111% | SK-OV-3 ovarian 103% | IGROV1 ovarian 115% | OVCAR-3 ovarian 113% | HS 578T breast 107% | NCI/ADR-RES ovarian 113% | T-47D breast 98.3% | BT-549 breast 103% | MDA-MB-435 melanoma 116% | SW-620 colon 104% | MCF7 breast 91.1% | HCT-116 colon 98.5% | HCC-2998 colon 92.7% | KM12 colon 102%

NS(=O)(=O)c1ccc(N2Cc3cc(Cl)ccc3OC3=C2C(=O)N(CC2CCCCC2)C3=O)cc1
active: RPMI-8226 leukemia -30% | OVCAR-8 ovarian -71.9% | OVCAR-5 ovarian -88.7% | OVCAR-4 ovarian -95.3% | IGROV1 ovarian -47.6% | OVCAR-3 ovarian -89.6% | NCI/ADR-RES ovarian 4.6% | T-47D breast -55.3% | BT-549 breast -76.4% | MDA-MB-435 melanoma -73.9% | SW-620 colon -77.5% | MCF7 breast -71.5% | HCT-116 colon -85.6% | HCC-2998 colon -72.9% | KM12 colon 4.52%
inactive: SK-OV-3 ovarian 60% | HS 578T breast 14.5%

O=C1CCC23OC(C(O)c4ccccc4N12)C1C(Br)=NOC13 (configuration not stated)
inactive: RPMI-8226 leukemia 98.7% | OVCAR-8 ovarian 103% | OVCAR-5 ovarian 97.7% | OVCAR-4 ovarian 95.4% | SK-OV-3 ovarian 99% | IGROV1 ovarian 106% | OVCAR-3 ovarian 105% | HS 578T breast 106% | NCI/ADR-RES ovarian 106% | T-47D breast 102% | BT-549 breast 102% | MDA-MB-435 melanoma 96.2% | SW-620 colon 107% | MCF7 breast 96.5% | HCT-116 colon 94.6% | HCC-2998 colon 100% | KM12 colon 103%

Nc1c(C(=O)Nc2ccccn2)sc2nc3c(cc12)CCCCCC3
active: RPMI-8226 leukemia 5.43% | OVCAR-3 ovarian -44.5% | MDA-MB-435 melanoma -57.5% | HCT-116 colon 7.24%
inactive: OVCAR-8 ovarian 19.3% | OVCAR-5 ovarian 46.6% | OVCAR-4 ovarian 23.6% | SK-OV-3 ovarian 19% | IGROV1 ovarian 28.9% | HS 578T breast 18.9% | NCI/ADR-RES ovarian 18.8% | T-47D breast 23.4% | BT-549 breast 31% | SW-620 colon 19% | MCF7 breast 15.6% | HCC-2998 colon 48.9% | KM12 colon 14.4%

COc1ccc2nc(-c3ccc(OC)c(OC)c3)cc(-c3nnc(SCC(=O)Nc4ccc(C(C)=O)cc4)o3)c2c1
inactive: RPMI-8226 leukemia 90.8% | OVCAR-8 ovarian 102% | OVCAR-5 ovarian 109% | OVCAR-4 ovarian 106% | SK-OV-3 ovarian 109% | IGROV1 ovarian 113% | OVCAR-3 ovarian 111% | HS 578T breast 97.3% | NCI/ADR-RES ovarian 108% | T-47D breast 94.6% | BT-549 breast 102% | MDA-MB-435 melanoma 103% | SW-620 colon 103% | MCF7 breast 94.9% | HCT-116 colon 89.7% | HCC-2998 colon 111% | KM12 colon 102%

FC(F)(F)c1ccc2c(Nc3cccc(C4CC(c5ccccc5)=NN4c4ccc(Cl)cc4)c3)ccnc2c1 (configuration not stated)
inactive: OVCAR-8 ovarian 29.8% | OVCAR-5 ovarian 95.5% | OVCAR-4 ovarian 66.6% | SK-OV-3 ovarian 80.9% | IGROV1 ovarian 20.1% | OVCAR-3 ovarian 19.5% | HS 578T breast 84.8% | NCI/ADR-RES ovarian 35.3% | T-47D breast 61.9% | BT-549 breast 55.7% | MDA-MB-435 melanoma 38% | MCF7 breast 11.5% | HCC-2998 colon 66.5% | KM12 colon 15.5%
active: RPMI-8226 leukemia -19.5% | SW-620 colon -17.3% | HCT-116 colon -3.98%

CC(C)NS(=O)(=O)c1cccc(-c2ccc3c(=O)n(CCCN)c4c(c3c2)C(=O)c2ccccc2-4)c1
inactive: RPMI-8226 leukemia 102% | OVCAR-8 ovarian 97.6% | OVCAR-5 ovarian 109% | OVCAR-4 ovarian 85.2% | SK-OV-3 ovarian 107% | IGROV1 ovarian 102% | OVCAR-3 ovarian 99% | HS 578T breast 105% | NCI/ADR-RES ovarian 98.6% | T-47D breast 103% | BT-549 breast 99.8% | MDA-MB-435 melanoma 107% | SW-620 colon 92.4% | MCF7 breast 101% | HCT-116 colon 96.6% | HCC-2998 colon 105% | KM12 colon 98.9%

C#C[C@@]1(O)[C@@H](CO)O[C@@H](n2cc(I)c3c(N)ncnc32)[C@@H]1O
inactive: OVCAR-5 ovarian 20.6% | OVCAR-4 ovarian 20.4% | MDA-MB-435 melanoma 14.6%
active: RPMI-8226 leukemia 5.83% | OVCAR-8 ovarian -19.4% | SK-OV-3 ovarian -28.3% | IGROV1 ovarian -34.9% | OVCAR-3 ovarian -17.8% | HS 578T breast -15.5% | NCI/ADR-RES ovarian -4.5% | T-47D breast -21.1% | BT-549 breast -13.2% | SW-620 colon 0.663% | MCF7 breast 1.73% | HCT-116 colon 0.762% | HCC-2998 colon -35.3% | KM12 colon 9.88%

COc1ccc(C(=O)c2cc(OC)c(OC)c(OC)c2)cc1OC(=O)C(Cl)(Cl)Cl
active: OVCAR-8 ovarian 2.55% | SK-OV-3 ovarian 8.13% | OVCAR-3 ovarian -13.5% | NCI/ADR-RES ovarian 9.28% | BT-549 breast -0.136% | MDA-MB-435 melanoma -13.5% | MCF7 breast 9.81% | HCT-116 colon 4.91% | KM12 colon 9.4%
inactive: RPMI-8226 leukemia 17.9% | OVCAR-5 ovarian 63.8% | OVCAR-4 ovarian 59.7% | IGROV1 ovarian 15.9% | HS 578T breast 38.9% | T-47D breast 63% | SW-620 colon 22.9% | HCC-2998 colon 15.4%

COc1ccc2nc(-c3ccc(Cl)cc3)cc(-c3nnc(SC/C(=N/O)c4ccccc4)o3)c2c1
active: HCT-116 colon 3.9%
inactive: RPMI-8226 leukemia 41.3% | OVCAR-8 ovarian 49.7% | OVCAR-5 ovarian 84.2% | OVCAR-4 ovarian 16.7% | SK-OV-3 ovarian 69.6% | IGROV1 ovarian 50.8% | OVCAR-3 ovarian 34% | HS 578T breast 71.9% | NCI/ADR-RES ovarian 57.4% | T-47D breast 27% | BT-549 breast 46.8% | MDA-MB-435 melanoma 47% | SW-620 colon 26.5% | MCF7 breast 19.9% | HCC-2998 colon 84% | KM12 colon 58.1%

Cc1ccc(C(=O)/C(=C/c2ccc([N+](=O)[O-])cc2)S(=O)Cc2ccccc2)cc1 (configuration not stated)
active: RPMI-8226 leukemia -13% | IGROV1 ovarian -7.98% | OVCAR-3 ovarian 0.0452% | HS 578T breast -2.56% | T-47D breast -38.3% | SW-620 colon 2.41% | MCF7 breast 1.83% | HCT-116 colon -59.2%
inactive: OVCAR-8 ovarian 18.5% | OVCAR-5 ovarian 39.5% | OVCAR-4 ovarian 35% | SK-OV-3 ovarian 80.2% | NCI/ADR-RES ovarian 14.3% | BT-549 breast 45.8% | MDA-MB-435 melanoma 19.7% | HCC-2998 colon 74.8% | KM12 colon 23.1%

COc1cc(-c2csc(NC(=O)Nc3cc(Cl)cc(Cl)c3)n2)cc(OC)c1OC
inactive: RPMI-8226 leukemia 13.7% | OVCAR-5 ovarian 39.1% | SK-OV-3 ovarian 14.9% | BT-549 breast 11.5% | MDA-MB-435 melanoma 27.1% | HCC-2998 colon 70.8% | KM12 colon 18.5%
active: OVCAR-8 ovarian 9.3% | OVCAR-4 ovarian -81.4% | IGROV1 ovarian -59.4% | OVCAR-3 ovarian -85.9% | HS 578T breast -18.2% | NCI/ADR-RES ovarian 5.24% | T-47D breast -41.5% | SW-620 colon -26.4% | MCF7 breast 8.04% | HCT-116 colon -28.9%

Oc1ccc(CNNc2ccnc3c(O)cccc23)c2cccnc12
active: NCI/ADR-RES ovarian 6.61%
inactive: RPMI-8226 leukemia 22.2% | OVCAR-8 ovarian 20.8% | OVCAR-5 ovarian 59.1% | OVCAR-4 ovarian 34.4% | SK-OV-3 ovarian 27.6% | IGROV1 ovarian 35.1% | OVCAR-3 ovarian 37.8% | HS 578T breast 47.7% | T-47D breast 29.6% | BT-549 breast 37.1% | MDA-MB-435 melanoma 38.1% | SW-620 colon 27.9% | MCF7 breast 11.2% | HCT-116 colon 27.3% | HCC-2998 colon 35.7% | KM12 colon 22.9%

CCCCC1=c2c([nH]c3ccc(OC)cc23)=NC2C=CC=NC12 (configuration not stated)
inactive: RPMI-8226 leukemia 56.8% | OVCAR-8 ovarian 101% | OVCAR-5 ovarian 106% | OVCAR-4 ovarian 80.3% | SK-OV-3 ovarian 113% | IGROV1 ovarian 69.9% | OVCAR-3 ovarian 114% | HS 578T breast 92.3% | NCI/ADR-RES ovarian 96.6% | T-47D breast 38.8% | BT-549 breast 98.9% | MDA-MB-435 melanoma 93.4% | SW-620 colon 98.5% | MCF7 breast 13.5% | HCT-116 colon 74.8% | HCC-2998 colon 97.1% | KM12 colon 38.9%
